Most compounds without a hit are left out; they make up all but 1.6% or so of the library.
KCNQ2 enhance = KCNQ2 (rat) channel potentiation | O88943 | CHO-K1 KCNQ2, FluxOR thallium flux fluorescence; active compounds read high | B-score at 10 µM | 310,000 tested, 0.54% active | AID 2239;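 active means fluorescence ratio B-score at least 3 SD of library B-scores, with initial fluorescence B-score within 3 of them, cut at about 5.3 in these data; same plate scores as AID 2156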;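 further: B-score of peak minus minimum over baseline fluorescence ratio after K+ and Tl+ stimulus; positive B-score means potentiation of KCNQ2 with more thallium influx and brighter signal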
Target sequence (O88943 whole entry, looked up): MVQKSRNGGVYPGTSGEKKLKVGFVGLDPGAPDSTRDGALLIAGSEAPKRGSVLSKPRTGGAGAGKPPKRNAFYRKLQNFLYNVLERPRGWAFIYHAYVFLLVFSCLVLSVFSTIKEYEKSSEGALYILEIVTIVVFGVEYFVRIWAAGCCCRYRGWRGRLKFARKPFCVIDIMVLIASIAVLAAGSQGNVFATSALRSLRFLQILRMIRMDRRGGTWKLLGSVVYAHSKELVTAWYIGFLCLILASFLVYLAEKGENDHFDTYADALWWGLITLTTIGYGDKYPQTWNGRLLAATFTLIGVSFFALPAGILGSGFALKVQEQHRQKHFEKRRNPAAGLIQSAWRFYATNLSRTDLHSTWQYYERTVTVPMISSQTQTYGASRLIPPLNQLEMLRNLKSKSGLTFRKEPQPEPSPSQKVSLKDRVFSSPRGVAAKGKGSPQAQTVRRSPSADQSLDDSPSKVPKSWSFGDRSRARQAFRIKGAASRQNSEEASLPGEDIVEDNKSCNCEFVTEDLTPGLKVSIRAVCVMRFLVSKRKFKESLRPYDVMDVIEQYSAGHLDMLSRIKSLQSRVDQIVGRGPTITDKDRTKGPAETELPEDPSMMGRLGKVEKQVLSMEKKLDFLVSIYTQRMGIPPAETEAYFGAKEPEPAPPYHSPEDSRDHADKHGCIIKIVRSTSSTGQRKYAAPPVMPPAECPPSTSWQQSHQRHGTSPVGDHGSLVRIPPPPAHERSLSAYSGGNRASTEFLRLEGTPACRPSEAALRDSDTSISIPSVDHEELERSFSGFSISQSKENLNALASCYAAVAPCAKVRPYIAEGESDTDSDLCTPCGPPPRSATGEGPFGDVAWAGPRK
KCNQ2 block = inhibitors of rat KCNQ2 potassium channel; CHO-K1 KCNQ2, FluxOR thallium flux, 20 min; active compounds read low; B-score at 10 µM; 310,000 tested, 1.1% active; AID 2156;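 active means fluorescence ratio B-score at most minus 3 library SDs, with starting brightness B-score within 2 library SDs, cut at about -5.5 in these data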
Starred values were filed as active, the others as inactive; i = inactive; / = no result shown.

SMILES	KCNQ2 enhance	KCNQ2 block
COc1ccc([N+](=O)[O-])cc1/C=N/NC(=O)Cc1ccccc1	6*	i
CCc1nc(Sc2nnnn2-c2ccccc2)c2c3c(sc2n1)CCCC3	-5.9	-5.9*
O=C(O)c1cc(-c2ccccc2)nn1CC1CC(c2cccnc2)=NO1 (stereo not drawn)	1.3	i
Cc1ccc(C(=O)Nc2cccnc2)cc1Cl	3	i
N#Cc1nc(COc2ccccc2)oc1N1CCN(c2cccc(Cl)c2)CC1	-5.9	-5.9*
O=C(N/N=C/c1cc([N+](=O)[O-])ccc1O)c1cccc2ccccc12	/	i
COc1ccc(C(=O)Nc2ccccc2C(N)=O)cc1	0.25	i
CCN(CC)CCN1C(=O)c2oc3ccccc3c(=O)c2C1c1cccc(Br)c1 (stereo not drawn)	1.2	i
COc1cc(OC)cc(C(=O)N[C@H](C(=O)OCc2cc(=O)oc3cc(C)ccc23)C(C)C)c1	-7.7	-7.7*
COc1ccc2[nH]c3c(c2c1)CCN1C(=O)N([C@@H](C)C(=O)NCCc2ccc(F)cc2)C(=O)[C@]31C	-7	-7*
Cc1nn(C)c(C)c1/C=C1/SC(=S)NC1=O	1.2	i
NC(=O)C1=C[C@@H](c2ccc(Br)cc2)C[C@@H](OCc2ccc(CO)cc2)O1	/	i
CN(C(=O)c1nn(C)c2c1CSc1ccccc1-2)c1ccc(F)cc1	-6.5	-6.5*
CCc1ccccc1N1CCN(S(=O)(=O)c2cc(OC)ccc2OC)CC1	-7.1	-7.1*
CCCc1cc(C(=O)N2CCC(n3nccc3NC(=O)c3ccc(OC)cc3)CC2)no1	/	i
COc1cccc(-c2nn(-c3ccccc3)cc2C(=O)n2nnc3ccccc32)c1	-6.4	-6.4*
COC(=O)c1cccc(OCC(O)Cn2ccnc2)c1 (stereo not drawn)	/	i
Cc1ccc(C(=O)/C=C\C(=O)c2ccc(C)cc2)cc1	-5.7	-5.7*
O=C(C1=NN(c2ccccc2)C(=O)CC1)N1CCc2ccccc2C1	/	i
Cc1nc([N+](=O)[O-])c(Br)n1Cc1ccc(Cl)c(Cl)c1	/	i
COc1ccc(C(=O)NNC(=O)Cc2ccc([N+](=O)[O-])cc2)cc1	0.47	i
O=c1c2ccccc2nc(SCc2cc([N+](=O)[O-])cc3c2OCOC3)n1-c1ccccc1	-6.1	-6.1*
CCOc1cccc(/C=N/Nc2nc(N3CCCC3)nc(N3CCCC3)n2)c1O	1.3	i
COC(=O)C1C(O)=C(C=Nc2cccc3ccccc23)C(=O)CC1(C)C (stereo not drawn)	-6	-6*
CC(NC(=O)c1ccc(Br)cc1)C(=O)NC1=NCCS1 (stereo not drawn)	7.4*	i
SMILES	KCNQ2 enhance	KCNQ2 block
CC(=O)c1cc(C#N)c(N2CCOCC2)nc1C	0.75	i
COc1cc(OC)cc(C(=O)NNc2nc3cc4c(cc3s2)OCO4)c1	2.1	i
O=C(CSCc1ccc(Cl)cc1)Nc1ccc(O)cc1C(=O)O	1.1	i
Cc1cccc(-c2cc(C(=O)Nc3c(C)n(C)n(-c4ccccc4)c3=O)c3ccccc3n2)c1	-5.9	-5.9*
Cc1cccc(S(=O)(=O)N(CC(=O)Nc2ccccc2C)Cc2ccco2)c1	-5.8	-5.8*
Cc1ccc(C(C(=O)NC2CCCCC2)N(CC2CCCO2)C(=O)CNC(=O)c2cccs2)cc1 (stereo not drawn)	/	i
O=S(=O)(c1ccc2nc(N3CCN(c4ccccc4)CC3)ccc2c1)N1CCCCC1	0.04	i
O=C(C1COc2ccccc2O1)N1CCN(c2ccccc2Cl)CC1 (stereo not drawn)	-7.4	-7.4*
COC(=O)CCSc1nc(N2CCOCC2)c2c(c1C#N)CC(C)(C)OC2	1.8	i
COc1ccc(NC(=O)Cc2c(Sc3ccccc3)c3ccccc3n2C)cc1	-6.3	-6.3*
Cc1c(-c2ccc(Cl)cc2Cl)nc2ccccc2c1C(=O)NCCN1CCOCC1	/	i
Cc1sc2nc(SCc3ccccc3)n(Cc3ccco3)c(=O)c2c1C	/	i
CC(C)c1onc(C(=O)Nc2ccc3c(c2)OCO3)c1[N+](=O)[O-]	/	i
Cc1ccc(C)c(C(=O)CCC(=O)NCc2ccc(Cl)cc2)c1	-6	-6*
N#C/C(=C\c1ccc(Cl)cc1)c1n[nH]c(Cn2cncn2)n1	/	i
CN1CCN(S(=O)(=O)c2cccc(C(=O)Nc3cc(C(F)(F)F)ccc3N3CCCC3)c2)CC1	/	i
Cc1ccc(-c2nc3c(c(=O)[nH]c(=O)n3CC(C)C)n2CC(C)C)cc1[N+](=O)[O-]	/	i
O=C(Cc1ccccc1)Nc1ccccc1N1CCOCC1	/	i
O=C(COc1cccc2ccccc12)Nc1cc(Cl)ccc1C(=O)O	4.6	i
CC1CCCN(CCCN2C(=O)C3C(C(=O)Nc4cccc(Cl)c4)C4C=CC3(O4)C2C(=O)NC2CCCCC2)C1 (stereo not drawn)	0.07	i
CCO/C(C)=N/n1c2nc3ccccc3nc2c2c(=O)n(Cc3ccccc3Cl)c(C)nc21	-8.4	-8.4*
COC(=O)c1cn(C(=O)c2cc(Br)ccc2Cl)c2ccccc12	-6.1	-6.1*
CSc1nc(Cc2ccccc2)nc2ccccc12	/	i
CCOc1cc(CNCCSc2nnnn2C)cc(Br)c1OCc1ccccc1	/	i
O=C1S/C(=C/c2ccccc2F)C(=O)N1CCN=C1NS(=O)(=O)c2ccccc21	1.5	i
SMILES	KCNQ2 enhance	KCNQ2 block
O=C(CCNS(=O)(=O)c1ccccc1F)N1CCN(S(=O)(=O)c2cccc(F)c2)CC1	/	i
N#Cc1ccc(CC(C(=O)O)N2Cc3ccccc3C2=O)cc1 (stereo not drawn)	0.07	i
O=C(OCCNC(=O)c1ccc2ccccc2n1)c1ccc(F)cc1	-7.3	-7.3*
Cc1ccc(Cl)cc1NC(=O)C1C2CCC(O2)C1C(=O)O (stereo not drawn)	/	i
O=C(c1ccc(COc2ccccc2Br)o1)N1N=C(C(F)F)CC1(O)C(F)F (stereo not drawn)	1	i
Cc1ccc(/C=N/NC(=O)c2nnn(-c3nonc3N)c2-c2ccc3c(c2)OCO3)s1	0.58	i
CCNC(=O)CSc1nnc(-c2cccc(S(=O)(=O)N(CC)CC)c2)n1CCc1ccccc1	/	i
CCOc1cc(-c2cn(S(=O)(=O)c3cccc4nsnc34)nc2N)cc(OCC)c1OCC	-6.3	-6.3*
COc1ccccc1C(=O)NC(=O)COC(=O)Cn1[nH]c(=O)c2ccccc2c1=O	0.53	i
CCC1(c2ccccc2)NC(=S)N(c2ccc(C)cc2)N1 (stereo not drawn)	13*	i
O=C(NCc1ccccc1F)C1CCCN1S(=O)(=O)c1ccc(Cl)cc1 (stereo not drawn)	/	i
CCNS(=O)(=O)c1ccc(NC(=S)N2CCc3ccccc32)cc1	0.07	i
O=C(NCc1ccccc1)C(c1ccccc1)N(Cc1cccs1)C(=O)c1cnccn1 (stereo not drawn)	/	i
CC(C)C[C@H](NC(=O)[C@@H]1Cc2ccccc2CN1)C(=O)Nc1ccc(C(C)C)cc1	/	i
COc1ccccc1C(=O)Nc1nnc(S(=O)(=O)N(C)Cc2ccccc2)s1	/	i
O=c1c2ccccc2nc2ccc(NCc3ccco3)nn12	0.02	i
O=C(NCCc1ccc(F)cc1)C(=O)NCC1CCCN1S(=O)(=O)c1cccs1 (stereo not drawn)	0.8	i
O=C(COC(=O)C1CCC(=O)N1)Nc1ccccc1Br (stereo not drawn)	0.74	i
Cc1ccc(OCC(=O)N(c2ccccn2)C2CCCCC2)c(C)c1	-6.4	-6.4*

Assay outcomes (PubChem)
